This is an account of results in PubChem BioAssay (NCI).

The structures appear in SMILES notation. This is part of a sample that, as a whole, favours compounds with a hit. Of some 79,000 tested, about 15% had one in any assay. Values without a mark were called inactive. Active and inactive are the calls of the source. No stated cut-off is given here; in the data, active means growth inhibition above about 70%; inactive means the rest.

The nature of test [1]: NCI Yeast Anticancer Drug Screen. Data for the rad50 strain (AID 155).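 Further: 0% = growth of vehicle-only cultures of the same strain.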 To be noted: S. cerevisiae rad50 strain growth inhibition, stronger effect = higher value. The method, boiled down:
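Readout: growth inhibition relative to vehicle-treated cultures. Compound exposure was carried out in a genetically defined yeast strain deficient in DNA damage repair.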

Test [2] in a line: NCI Yeast Anticancer Drug Screen. Data for the mec2-1 strain (AID 157). The following applies: S. cerevisiae mec2-1 strain, stronger effect = higher value. The method, boiled down:
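mec2-1 yeast strain, carrying an alteration in DNA damage repair or cell cycle control, was exposed to compounds; growth inhibition was measured relative to vehicle-treated controls.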

Test [3] in a line: NCI Yeast Anticancer Drug Screen. Data for the sgs1 mgt1 strain (AID 161).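 Further: 0% = growth of cultures given vehicle only.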 To be noted: S. cerevisiae sgs1 mgt1 strain, stronger effect = higher value. The method, boiled down:
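Percent growth inhibition was derived by comparing compound-exposed mutant yeast with vehicle-exposed cultures. The strain carries alterations in DNA damage repair.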

Test [4] can be described thus: NCI Yeast Anticancer Drug Screen. Data for the cln2 rad14 strain (AID 165).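 Further: 0% = growth equal to vehicle treated cultures.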 To be noted: S. cerevisiae cln2 rad14 strain, stronger effect = higher value. The method, boiled down:
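Yeast carrying cln2 and rad14 alterations (cell cycle control and DNA damage repair) were exposed to compounds. Growth inhibition was measured against vehicle-treated controls.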

Test [5] is described as follows: NCI Yeast Anticancer Drug Screen. Data for the bub3 strain (AID 167). To be noted: S. cerevisiae bub3 mutant strain, stronger effect = higher value. The method, boiled down: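 Readout: yeast growth inhibition, expressed relative to vehicle-only wells. The test organism is a mutant strain from a panel with lesions in DNA repair or checkpoint genes.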
The nature of test [6]: NCI Yeast Anticancer Drug Screen. Data for the mlh1 rad18 strain (AID 175). The following applies: S. cerevisiae mlh1 rad18 strain growth inhibition, stronger effect = higher value. The method in brief:
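Growth inhibition of the yeast strain was measured after compound exposure and expressed relative to vehicle-treated controls. The strain carries defined defects in DNA damage repair.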

[7] abbreviates: at 5.0 µM (retest, dose inferred, filed as 0.5).
The mark [8] stands for this setting: at 50.0 µM (retest, dose inferred, filed as 5.0).

For the compound `c1ccc2c(c1)Nc1ccc3ccccc3c1S2`, the growth inhibition is 3% in test [1] (setting [7]); -1% in test [1] (setting [8]); 47.8% in test [1] (at 50.0 µM); -50% in test [2] (setting [7]); 3% in test [2] (setting [8]); 15.2% in test [2] (at 50.0 µM). Besides, the growth inhibition was -1% in test [3] (setting [7]); 13% in test [3] (setting [8]); 41.5% in test [3] (at 50.0 µM); 4% in test [4] (setting [7]); -12% in test [4] (setting [8]); -39.9% in test [4] (at 50.0 µM). For the same compound, the growth inhibition in test [5] (setting [7]) is 30%; in test [5] (setting [8]), 3%; in test [5] (at 50.0 µM), 48.6%; in test [6] (setting [7]) it was 3%; in test [6] (setting [8]) it was 13%; in test [6] (at 50.0 µM), 66.5%.

For the compound `NC(c1ccccc1)P(=O)(OCc1ccc([N+](=O)[O-])cc1)OCc1ccc([N+](=O)[O-])cc1` (stereo not given), the growth inhibition in test [1] (setting [7]) is 15%; in test [1] (setting [8]), 15%; in test [1] (at 50.0 µM) it was 57.2%; in test [2] (setting [7]) it was -4%; in test [2] (setting [8]) it was -4%; in test [2] (at 50.0 µM) it was 33.6%. Moreover, the growth inhibition in test [3] (setting [7]) is -3%; in test [3] (setting [8]), -3%; in test [3] (at 50.0 µM) it was 72.3% (active); in test [4] (setting [7]), 11%; in test [4] (setting [8]) it was 11%; in test [4] (at 50.0 µM) it was 35.6%. Further, the growth inhibition is 6% in test [5] (setting [7]); 6% in test [5] (setting [8]); 36.9% in test [5] (at 50.0 µM); 14% in test [6] (setting [7]); 14% in test [6] (setting [8]); 33.4% in test [6] (at 50.0 µM).

For the compound `CCCCNCCC(SSSC(CCNCCCC)c1ccc(Cl)cc1)c1ccc(Cl)cc1` (stereo not given), the growth inhibition was 26% in test [1] (setting [7]); 97% (active) in test [1] (setting [8]); 95.2% (active) in test [1] (at 50.0 µM); -74% in test [2] (setting [7]); 98% (active) in test [2] (setting [8]); 52.5% in test [2] (at 50.0 µM). The growth inhibition in test [3] (setting [7]) is 20%; in test [3] (setting [8]) it was 99% (active); in test [3] (at 50.0 µM), 98.4% (active); in test [4] (setting [7]) it was 17%; in test [4] (setting [8]), 97% (active); in test [4] (at 50.0 µM), 20.1%. The growth inhibition in test [5] (setting [7]) was 25%; in test [5] (setting [8]), 98% (active); in test [5] (at 50.0 µM), 52.2%; in test [6] (setting [7]) it was 26%; in test [6] (setting [8]), 98% (active); in test [6] (at 50.0 µM), 97.7% (active).

In the case of `Cn1c(=O)c2c(nc(CCCCCCCc3nc4c(c(=O)n(C)c(=O)n4C)n3C)n2C)n(C)c1=O`, the growth inhibition in test [1] (setting [7]) was 4%; in test [1] (setting [8]) it was 5%; in test [1] (at 50.0 µM), 48.9%; in test [2] (setting [7]) it was 1%; in test [2] (setting [8]) it was 18%; in test [2] (at 50.0 µM), 23.3%. In addition, the growth inhibition is 2% in test [3] (setting [7]); 10% in test [3] (setting [8]); 42% in test [3] (at 50.0 µM); 2% in test [4] (setting [7]); 10% in test [4] (setting [8]); 60.2% in test [4] (at 50.0 µM). Moreover, the growth inhibition in test [5] (setting [7]) was 7%; in test [5] (setting [8]), 4%; in test [5] (at 50.0 µM), 16.7%; in test [6] (setting [7]), -2%; in test [6] (setting [8]) it was 9%; in test [6] (at 50.0 µM), 35.8%.

As to `O=C1OC(c2ccc3c(c2)OCO3)Sc2ccccc21` (stereo not given), the growth inhibition in test [1] (setting [7]) is 11%; in test [1] (setting [8]) it was 24%; in test [1] (at 50.0 µM), 30.1%; in test [2] (setting [7]), -4%; in test [2] (setting [8]), -9%; in test [2] (at 50.0 µM) it was 9.85%. Further, the growth inhibition in test [3] (setting [7]) is 1%; in test [3] (setting [8]), 10%; in test [3] (at 50.0 µM), 23.4%; in test [4] (setting [7]), -2%; in test [4] (setting [8]) it was 4%; in test [4] (at 50.0 µM), -2.5%. Moreover, the growth inhibition in test [5] (setting [7]) is 9%; in test [5] (setting [8]), 52%; in test [5] (at 50.0 µM), 68.3%; in test [6] (setting [7]), -6%; in test [6] (setting [8]), 27%; in test [6] (at 50.0 µM) it was 25.8%.

With `CS(=O)(=O)OCCN(CCOS(C)(=O)=O)c1ccc(C=Nc2ccc(-c3csc(-c4ccc(Br)cc4)n3)cc2)cc1`, the growth inhibition is 33% in test [1] (setting [7]); 95% (active) in test [1] (setting [8]); 94% (active) in test [1] (at 50.0 µM); 43% in test [2] (setting [7]); 96% (active) in test [2] (setting [8]); 97.2% (active) in test [2] (at 50.0 µM). Also, the growth inhibition is 18% in test [3] (setting [7]); 90% (active) in test [3] (setting [8]); 94.2% (active) in test [3] (at 50.0 µM); 19% in test [4] (setting [7]); 92% (active) in test [4] (setting [8]); 81.2% (active) in test [4] (at 50.0 µM). The growth inhibition was -4% in test [5] (setting [7]); 90% (active) in test [5] (setting [8]); 74.8% (active) in test [5] (at 50.0 µM); 60% in test [6] (setting [7]); 96% (active) in test [6] (setting [8]); 96% (active) in test [6] (at 50.0 µM).

For `Cn1ncc2c(Nc3cccc(Cl)c3)nc(Nc3cccc(Cl)c3)nc21`, the growth inhibition in test [1] (setting [7]) is 47%; in test [1] (setting [8]), 97% (active); in test [1] (at 50.0 µM), 96% (active); in test [2] (setting [7]), 18%; in test [2] (setting [8]) it was 98% (active); in test [2] (at 50.0 µM), 94.2% (active). The growth inhibition in test [3] (setting [7]) is 27%; in test [3] (setting [8]), 98% (active); in test [3] (at 50.0 µM), 96.2% (active); in test [4] (setting [7]), 11%; in test [4] (setting [8]) it was 97% (active); in test [4] (at 50.0 µM), 95.4% (active). Further, the growth inhibition is -7% in test [5] (setting [7]); 98% (active) in test [5] (setting [8]); 94.2% (active) in test [5] (at 50.0 µM); 32% in test [6] (setting [7]); 97% (active) in test [6] (setting [8]); 95.7% (active) in test [6] (at 50.0 µM).

Consider `CCC[CH2][Sn]([CH2]CCC)([O]C(=O)c1cc(F)cc(F)c1)[O][Sn]([CH2]CCC)([CH2]CCC)[O]C(=O)c1cc(F)cc(F)c1`, for which the growth inhibition in test [1] (setting [7]) was 48%; in test [1] (setting [8]), 88% (active); in test [1] (at 50.0 µM), 83% (active); in test [2] (setting [7]) it was 57%; in test [2] (setting [8]), 97% (active); in test [2] (at 50.0 µM) it was 88.7% (active). For the same compound, the growth inhibition is 40% in test [3] (setting [7]); 95% (active) in test [3] (setting [8]); 89.7% (active) in test [3] (at 50.0 µM); 30% in test [4] (setting [7]); 88% (active) in test [4] (setting [8]); 85.8% (active) in test [4] (at 50.0 µM). Also, the growth inhibition in test [5] (setting [7]) is 49%; in test [5] (setting [8]) it was 99% (active); in test [5] (at 50.0 µM), 89% (active); in test [6] (setting [7]) it was 44%; in test [6] (setting [8]), 96% (active); in test [6] (at 50.0 µM), 87.7% (active).

As for `CC(=O)Oc1ccc(C23CC4CC(CC(C4)C2)C3)cc1`, the growth inhibition was -2% in test [1] (setting [7]); 98% (active) in test [1] (setting [8]); 98.8% (active) in test [1] (at 50.0 µM); -2% in test [2] (setting [7]); 99% (active) in test [2] (setting [8]); 98.5% (active) in test [2] (at 50.0 µM). Besides, the growth inhibition in test [3] (setting [7]) was 16%; in test [3] (setting [8]) it was 99% (active); in test [3] (at 50.0 µM) it was 98.6% (active); in test [4] (setting [7]), -36%; in test [4] (setting [8]), 99% (active); in test [4] (at 50.0 µM), 96.6% (active). The growth inhibition was 25% in test [5] (setting [7]); 108% (active) in test [5] (setting [8]); 98.8% (active) in test [5] (at 50.0 µM); 10% in test [6] (setting [7]); 99% (active) in test [6] (setting [8]); 98.3% (active) in test [6] (at 50.0 µM).

As for `COC(=O)C1c2cc3c(c(O)c2CCC1(C)O)C(=O)c1c(O)cc2c(c1C3=O)OC1OC2(C)C(O)C(N(C)C)C1O` (stereo not given), the growth inhibition in test [1] (setting [7]) was 19%; in test [1] (setting [8]) it was 63%; in test [1] (at 50.0 µM) it was 91.9% (active); in test [2] (setting [7]) it was 28%; in test [2] (setting [8]) it was 59%; in test [2] (at 50.0 µM), 86.3% (active). Moreover, the growth inhibition in test [3] (setting [7]) was 12%; in test [3] (setting [8]), 58%; in test [3] (at 50.0 µM), 92.6% (active); in test [4] (setting [7]), 15%; in test [4] (setting [8]), 73% (active); in test [4] (at 50.0 µM), 69.3%. The growth inhibition in test [5] (setting [7]) is 72% (active); in test [5] (setting [8]) it was 90% (active); in test [5] (at 50.0 µM) it was 83.8% (active); in test [6] (setting [7]) it was 36%; in test [6] (setting [8]), 98% (active); in test [6] (at 50.0 µM), 93% (active).
